# Compound activity (PubChem)
# SMARCA2 activ = activators of SMARCA2 function | MG213 cells, MMTV-luciferase reporter, dexamethasone, overnight | activation, % at 9.1 µM | actives 1% (n = 370,000) | AID 652017; in the data active = activation above about 7.8%
# Vif imaging = blocks HIV Vif function; actives 0.35% (n = 340,000); inhibition, % at 7.49 µM; HEK293T cells, Vif self-association by quenched fluorescence, imaging, 24 h; in the data active = inhibition above about 50%, passing the limit was not always enough; inconclusive = no clear call, values can overlap the other calls; inactive = below about 31%
# NR3A LBD binder = modulates the human NR3A ligand-binding domain | NR3A LBD differential scanning fluorimetry, Tm shift; 0% = protein alone, 100% = glycine-bound protein | Tm shift relative to glycine control, % at 25 µM | actives 2.5% (n = 340,000) | AID 1259313;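 active = melting temperature shift of at least 10% of the positive control shift, at one fixed dose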
# NadD block = blocks S. aureus nicotinate mononucleotide adenylyltransferase | purified NadD enzyme, colorimetric absorbance read-out | inhibition, % at 20 µM | actives 0.78% (n = 360,000); in the data active = inhibition above about 26%
# SKN-1 block = blocks SKN-1 activity in C. elegans. inhibition, % at 21.8 µM. actives 0.49% (n = 360,000). C. elegans VP596 Pgst-4::GFP/RFP ratio, acrylamide-induced, 24 h;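 active = interference check ratio from 0.5 to 1.5 plus GFP to RFP signal ratio inhibition reaching or exceeding a fixed threshold, cut at about 30% in these data, passing the limit was not always enough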
# esBAF inh = blocks esBAF chromatin remodeling in mouse ES cells | Bmi1-luciferase knock-in reporter, 24 h; 100% = twice the neutral-well signal | reporter increase, % at 12.5 µM | actives 2% (n = 350,000); in the data active = activation above about 40%; inconclusive = no clear call, values can overlap the other calls;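 note: a rise in the Bmi1 reporter signal indicates esBAF inhibition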
# SMARCA2 act conf = confirmation of SMARCA2 (BRM) function activators; shares compounds with SMARCA2 activ; MG213 cells, MMTV-luciferase with dexamethasone, luminescence, overnight; MG213 cells expressing E1A, Rb sequestered; DMSO wells 0%, reference activator 100%; activation, % at 9.1 µM; actives 30% (n = 3,500); AID 652260;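 active = activation above its plate's cutoff, the mean activation of tested wells plus 3 SD, cut at about 7.9% in these data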
# GAL4-VP16 Luc = activates GAL4-VP16 luciferase, flagging SMARCA2 activator hits; actives 41% (n = 3,500); HEK293 GAL4-VP16 pG5luc reporter, luciferase luminescence; scaled: DMSO wells 0%, SAHA wells 100%; activation, % at 9.1 µM; shares compounds with SMARCA2 activ;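 active = activation above the solvent-only control well mean plus 3 SD, averaged across control plates, cut at about 5.2% in these data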
# Numbers stand for hits; n = inactive; u = inconclusive; x = not tested or not shown. Sampled rows, rich in hits. Any-hit rate of the full collection: about 5.2%.
SMILES,SMARCA2 activ,Vif imaging,NR3A LBD binder,NadD block,SKN-1 block,esBAF inh,SMARCA2 act conf,GAL4-VP16 Luc
CCCN1C(=O)C(=O)N(CC(=O)c2cc(C)n(C3CC3)c2C)C1=O,12,n,n,n,n,n,11,8.7
COc1ccccc1CNC(=O)Cc1ccccc1,9.5,n,n,n,n,u,n,n
C[C@@H]1CN([C@H](C)CO)C(=O)c2cc(N(C)C)ccc2O[C@@H](C)CCCCO[C@@H]1CN(C)S(=O)(=O)c1cn(C)cn1,x,x,x,x,x,n,x,x
COc1cc(-c2nc3ccccc3s2)ccc1O,n,x,n,n,n,u,x,x
COC(=O)C[C@H]1C=C[C@@H](NC(=O)c2ccccc2)[C@@H](CO)O1,x,x,x,x,x,n,x,x
Cc1cccn2cc(-c3c[nH]c4ccccc34)nc12,17,n,n,n,n,81,n,10
COc1ccc(NC(=O)N(C)C[C@@H]2OCCCC[C@H](C)Oc3ccc(NC(=O)c4ccccc4)cc3C(=O)N([C@@H](C)CO)C[C@@H]2C)cc1,x,x,x,x,x,n,x,x
Cc1[nH]n(-c2ccc(Br)cc2)c(=O)c1/C=N/NC(=O)c1ccccc1,n,n,n,n,n,n,x,x
Cc1ccc(-c2nc3ccccc3n2C)o1,n,x,n,n,n,x,x,x
COCC(=O)Nc1ccc2c(c1)OC[C@H](C)N(C(=O)Cc1ccccn1)C[C@H](C)[C@H](OC)CN(C)C2=O,x,x,x,x,x,n,x,x
Cn1c(=O)c([N+](=O)[O-])c(NCCc2ccccc2)c2ccccc21,12,n,n,n,n,x,n,n
O=C(Nc1ccc2c(c1)[C@@H]1C[C@H](CC(=O)N3CCc4ccccc4C3)O[C@H](CO)[C@@H]1O2)NC1CCCC1,x,x,x,x,x,n,x,x
CCCCNC(=S)NNC(=O)c1csc(C)c1CC,8.3,n,n,n,n,x,n,n
O=C(Nc1ccc(O)c(-c2nc3ccccc3s2)c1)C1=COCCO1,n,n,n,n,n,x,x,x
CN(CCCNC(=O)CCCOc1cc(=O)n(C)c2ccccc12)Cc1ccccc1,9.6,n,n,n,n,n,n,n
COc1ccc(NC(=O)c2ccc(-c3ccc(-c4noc(C)n4)cc3C)cc2)cc1N1CCN(C)CC1,13.0,n,n,n,n,n,16.8,n
O=C(COC(=O)c1ccccc1)NC1CCCC1,10.2,n,n,n,n,n,n,n
COc1ccc(Cl)cc1NC(=O)c1ocnc1C,n,n,n,n,n,n,x,x
O=C(c1cccc(NC2=NC3CS(=O)(=O)CC3S2)c1)N1CCN(c2ccc(F)cc2)CC1 (centres undefined),8.2,n,n,n,n,n,n,n
O=C(N/N=C/c1ccccc1C(F)(F)F)c1ccc(O)cc1,8.3,n,n,n,n,x,n,9.4
C[C@H](CO)N1C[C@H](C)[C@@H](CN(C)CC2CCCCC2)Oc2c(NC(=O)c3cnccn3)cccc2C1=O,x,x,x,x,x,n,x,x
COc1ccc(C2C(C#N)=C(N)Oc3c2ccc2cccnc32)cc1OC (centres undefined),n,n,n,n,n,x,x,x
Cc1ccccc1Cn1c([N+](=O)[O-])cnc1C,9.9,n,n,n,n,n,n,n
COc1ccc(OC)c(S(=O)(=O)Nc2c(F)cccc2F)c1,10.0,n,n,n,n,n,n,n
COc1ccc2oc3cc(NCCN(C)C)ccc3c(=O)c2c1,21,x,x,n,n,n,38,13
NC(=S)Nc1nc2ccccc2s1,15.6,n,n,n,n,x,17.3,5.5
Cc1ccc2c(c1)cc(CN(CCc1ccccc1)C(=O)N1CCOCC1)c1nnnn12,n,n,n,n,n,n,x,x
O=C(OCCOCCN=C1NS(=O)(=O)c2ccccc21)C1CC(=O)N(c2ccccc2)C1 (centres undefined),n,n,n,n,n,n,x,x
